The values below come from PubChem BioAssay (Tox21).

The source made the active and inactive calls. Where a call stands in place of a potency, no number is given. The call rests on the fitted dose curve.

In this test the target is Acetylcholinesterase (Homo sapiens) (UniProt P22303). Put plainly: Acetylcholinesterase (AChE) small molecule antagonists: enzyme-based qHTS assay with human liver microsomes (AID 1347399). Further: nearly all actives have a fitted effect of over 60% in size. To be noted: Potency: qHTS inhibition; outcome: qHTS inhibition; series mostly up to 115 µM. The method, boiled down: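 Recombinant human AChE (50 mU/mL in the enzyme mix) and human liver microsomes (0.25 mg/mL final) were preincubated with compound and NADPH (0.25 mg/mL final) for 30 min at 37 C. Acetylthiocholine/DTNB was then added; thiocholine was read colorimetrically after 10 min at room temperature.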
Chain of Acetylcholinesterase (Homo sapiens) (P22303 whole entry, looked up): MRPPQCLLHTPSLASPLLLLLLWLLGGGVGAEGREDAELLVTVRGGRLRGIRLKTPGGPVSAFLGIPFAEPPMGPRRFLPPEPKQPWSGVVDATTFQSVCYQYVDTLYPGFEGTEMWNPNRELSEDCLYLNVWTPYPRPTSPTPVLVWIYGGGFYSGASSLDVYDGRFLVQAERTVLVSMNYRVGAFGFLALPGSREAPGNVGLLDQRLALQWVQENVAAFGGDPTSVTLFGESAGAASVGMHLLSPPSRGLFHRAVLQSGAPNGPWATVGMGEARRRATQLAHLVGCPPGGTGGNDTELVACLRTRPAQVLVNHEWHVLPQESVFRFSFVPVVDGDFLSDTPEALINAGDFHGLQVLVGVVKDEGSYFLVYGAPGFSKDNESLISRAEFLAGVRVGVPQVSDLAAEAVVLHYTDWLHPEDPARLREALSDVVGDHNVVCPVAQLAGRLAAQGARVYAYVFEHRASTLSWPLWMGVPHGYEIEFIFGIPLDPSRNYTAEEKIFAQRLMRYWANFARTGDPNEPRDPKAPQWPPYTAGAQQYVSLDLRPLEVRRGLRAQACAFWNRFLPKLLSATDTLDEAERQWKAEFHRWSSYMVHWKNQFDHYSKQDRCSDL
Regarding `COC=O`, the activity change, negative = inhibition was 0.679% [at 10.5 µM] (inactive).
As to `Oc1ccc(N=Nc2ccccc2)cc1`, the Potency result is “inactive”.
The same measure, in the same setting: with `CCN1CCCC1CN` (stereo not given) the entry was “inactive”; with `CCCCC/C(C=O)=C\c1ccccc1`, “inactive”; with `S=c1nccc[nH]1`, “inactive”.
The same measure, in the same setting: with `CC(=O)c1ccc(Cl)c(Cl)c1Cl` the entry was “inactive”; with `CCOC(=O)C(F)(F)F`, “inactive”; with `C=C(C)C(=O)NCCC[N+](C)(C)C`, “inactive”.
The same measure, in the same setting: to `O=C(O)CCCCCCCC(=O)O` belongs “inactive”.
For `CO[C@@]1(NC(=O)Cc2cccs2)C(=O)N2C(C(=O)O)=C(COC(N)=O)CS[C@@H]21`, the Potency result was “inactive”.
On the same count and under the same terms, with `Cc1cn([C@H]2C=C[C@@H](CO)O2)c(=O)[nH]c1=O` the entry was “inactive”.
Regarding `COc1cc(O)cc(O)c1`, the Potency entry is “inactive”.
On to `CC(=O)C(C)O` (stereo not given), for which the Potency entry was “inactive”.
Still for that read-out and setting: with `CCCCCCCCNC(C)C(O)c1ccc(SC(C)C)cc1` (stereo not given) the entry was “inactive”; with `CC1=CC2C3CC(C=C3C)C2C1` (stereo not given), “inactive”; with `CCCCOC(=O)c1ccc(O)cc1`, “inactive”.
Same read-out and setting: to `CN(C(=O)CN(CCO)CC(=O)N(C)C(C)(C)Cc1ccccc1)C(C)(C)Cc1ccccc1` belongs “inactive”.
Same read-out and setting: to `C/C=C1/CC2C=CC1C2` (stereo not given) belongs “inactive”.
As to `CCCCN1CCCC[C@H]1C(=O)Nc1c(C)cccc1C`, the Potency result was “inactive”.
In the case of `CCC(CC)C(=O)O`, the Potency result is “inactive”.
Still for that read-out and setting: to `C1COCCO1` belongs “inactive”.
Same read-out and setting: with `O=C1OC(=O)C2CC=CCC12` (stereo not given) the entry was “inactive”; with `Cc1ccc(O)c2ncccc12`, “inactive”; with `O=C(Cl)c1ccc(C(=O)Cl)cc1`, “inactive”.
The same measure, in the same setting: with `CC(=O)[C@H]1CC[C@H]2[C@@H]3C[C@H](C)C4=CC(=O)CC[C@]4(C)[C@H]3[C@@H](O)C[C@]12C` the entry was “inactive”.
As for `C=C(C)OC(C)=O`, the Potency entry is “inactive”.
Same read-out and setting: with `CNC(=O)[C@H]1O[C@@H](n2cnc3c(NCc4cc(Cl)ccc4OCc4cc(C)no4)ncnc32)[C@H](O)[C@@H]1N` the entry was “inactive”; with `CC(C)C(=O)Nc1cccc(C(F)(F)F)c1`, “inactive”.
Still for that read-out and setting: with `CCCCCC(=O)OCCc1ccccc1` the entry was “inactive”.
On to `CCCCCC(N)=O`, for which the Potency entry was “inactive”.
For the compound `COc1ccc(COC(C)=O)cc1`, the Potency entry was “inactive”.
On the same count and under the same terms, with `Nc1ccc(Oc2ccc(Cl)cc2)cc1` the entry was “inactive”; with `Cc1cc(C)nc(NS(=O)(=O)c2ccc(N)cc2)n1`, “inactive”; with `CC(=O)c1ccc(O)c(C(N)=O)c1`, “inactive”.
On the same count and under the same terms, with `COc1ccc(N)c(C)c1` the entry was “inactive”; with `FC(F)(F)c1ccc(Cl)c(Cl)c1`, “inactive”.
On to `CCCCCC1CCCC(=O)O1` (stereo not given), for which the Potency entry was “inactive”.
Still for that read-out and setting: to `Cc1ccc2c(c1)C(=O)c1ccccc1C2=O` belongs “inactive”.
Same read-out and setting: with `CC1(C)CO[C@@H](CC(=O)O)CN1` the entry was “inactive”.
Same read-out and setting: with `CCCCCCCCCC=O` the entry was “inactive”.
